{"source": "ChEMBL document CHEMBL2218924", "about": "“A broad activity screen in support of a chemogenomic map for kinase signalling research and drug discovery” (Biochem J, 2013)", "key": {"[1]": {"target": "T1, Ephrin type-B receptor 1 (Homo sapiens) (UniProt P54762)", "T1 sequence (whole entry)": "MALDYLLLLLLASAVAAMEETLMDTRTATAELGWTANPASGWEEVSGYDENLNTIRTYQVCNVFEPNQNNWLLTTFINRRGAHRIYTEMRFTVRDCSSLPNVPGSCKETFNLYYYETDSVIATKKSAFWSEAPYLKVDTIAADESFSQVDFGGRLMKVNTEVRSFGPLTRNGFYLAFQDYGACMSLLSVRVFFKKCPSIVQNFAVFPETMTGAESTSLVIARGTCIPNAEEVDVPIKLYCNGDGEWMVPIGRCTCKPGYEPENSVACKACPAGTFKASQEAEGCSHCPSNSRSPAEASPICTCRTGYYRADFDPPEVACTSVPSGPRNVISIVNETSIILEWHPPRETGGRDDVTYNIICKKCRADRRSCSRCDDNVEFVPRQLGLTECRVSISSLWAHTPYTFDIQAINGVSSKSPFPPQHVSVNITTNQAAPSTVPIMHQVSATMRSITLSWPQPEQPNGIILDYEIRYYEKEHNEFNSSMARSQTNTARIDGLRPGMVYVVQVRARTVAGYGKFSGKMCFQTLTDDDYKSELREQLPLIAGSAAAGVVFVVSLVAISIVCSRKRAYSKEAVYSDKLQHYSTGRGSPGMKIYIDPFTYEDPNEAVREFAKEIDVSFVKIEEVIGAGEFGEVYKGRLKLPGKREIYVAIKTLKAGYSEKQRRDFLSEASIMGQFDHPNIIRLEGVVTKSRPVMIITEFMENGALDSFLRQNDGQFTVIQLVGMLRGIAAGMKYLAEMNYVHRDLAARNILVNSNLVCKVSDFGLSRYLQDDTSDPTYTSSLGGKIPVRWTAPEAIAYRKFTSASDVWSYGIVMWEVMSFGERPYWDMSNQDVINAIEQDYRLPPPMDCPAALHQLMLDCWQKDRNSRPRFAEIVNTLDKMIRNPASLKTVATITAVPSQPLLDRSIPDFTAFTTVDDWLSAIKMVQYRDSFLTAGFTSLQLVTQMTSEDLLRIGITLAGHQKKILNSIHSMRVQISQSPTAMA", "settings": "at 10 µM; call rule not given here"}, "[2]": {"target": "T2, Ephrin type-B receptor 2 (Homo sapiens) (UniProt P29323)", "T2 sequence (whole entry)": "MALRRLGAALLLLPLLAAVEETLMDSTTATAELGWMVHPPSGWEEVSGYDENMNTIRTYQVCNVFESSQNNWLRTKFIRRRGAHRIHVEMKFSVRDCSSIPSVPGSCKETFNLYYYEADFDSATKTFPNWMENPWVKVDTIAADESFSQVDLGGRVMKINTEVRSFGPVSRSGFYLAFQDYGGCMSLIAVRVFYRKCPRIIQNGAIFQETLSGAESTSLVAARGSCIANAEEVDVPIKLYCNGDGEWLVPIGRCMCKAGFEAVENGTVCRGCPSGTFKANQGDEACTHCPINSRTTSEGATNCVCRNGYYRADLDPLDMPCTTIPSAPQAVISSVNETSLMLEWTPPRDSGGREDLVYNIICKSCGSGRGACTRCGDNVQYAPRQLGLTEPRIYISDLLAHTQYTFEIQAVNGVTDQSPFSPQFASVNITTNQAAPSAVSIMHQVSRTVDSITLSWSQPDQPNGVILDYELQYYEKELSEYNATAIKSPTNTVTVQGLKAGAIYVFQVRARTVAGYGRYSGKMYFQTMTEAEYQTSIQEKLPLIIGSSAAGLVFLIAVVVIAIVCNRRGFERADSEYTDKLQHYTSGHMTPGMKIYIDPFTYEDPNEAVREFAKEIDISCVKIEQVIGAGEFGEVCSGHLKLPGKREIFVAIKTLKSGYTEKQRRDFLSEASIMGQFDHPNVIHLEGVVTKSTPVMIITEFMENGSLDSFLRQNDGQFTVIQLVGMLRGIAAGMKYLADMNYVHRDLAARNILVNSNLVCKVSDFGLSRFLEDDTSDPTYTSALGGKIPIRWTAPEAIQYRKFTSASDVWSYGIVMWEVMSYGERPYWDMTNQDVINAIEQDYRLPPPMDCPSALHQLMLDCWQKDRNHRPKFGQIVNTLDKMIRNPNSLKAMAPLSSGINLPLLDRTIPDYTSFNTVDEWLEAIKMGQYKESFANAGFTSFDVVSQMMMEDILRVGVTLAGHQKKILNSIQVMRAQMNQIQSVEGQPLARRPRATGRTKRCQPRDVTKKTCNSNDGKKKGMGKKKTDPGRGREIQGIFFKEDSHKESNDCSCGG", "settings": "at 1 µM"}, "[3]": {"target": "T2, Ephrin type-B receptor 2 (Homo sapiens)", "settings": "at 10 µM"}, "[4]": {"target": "T3, Ephrin type-B receptor 3 (Homo sapiens) (UniProt P54753)", "T3 sequence (whole entry)": "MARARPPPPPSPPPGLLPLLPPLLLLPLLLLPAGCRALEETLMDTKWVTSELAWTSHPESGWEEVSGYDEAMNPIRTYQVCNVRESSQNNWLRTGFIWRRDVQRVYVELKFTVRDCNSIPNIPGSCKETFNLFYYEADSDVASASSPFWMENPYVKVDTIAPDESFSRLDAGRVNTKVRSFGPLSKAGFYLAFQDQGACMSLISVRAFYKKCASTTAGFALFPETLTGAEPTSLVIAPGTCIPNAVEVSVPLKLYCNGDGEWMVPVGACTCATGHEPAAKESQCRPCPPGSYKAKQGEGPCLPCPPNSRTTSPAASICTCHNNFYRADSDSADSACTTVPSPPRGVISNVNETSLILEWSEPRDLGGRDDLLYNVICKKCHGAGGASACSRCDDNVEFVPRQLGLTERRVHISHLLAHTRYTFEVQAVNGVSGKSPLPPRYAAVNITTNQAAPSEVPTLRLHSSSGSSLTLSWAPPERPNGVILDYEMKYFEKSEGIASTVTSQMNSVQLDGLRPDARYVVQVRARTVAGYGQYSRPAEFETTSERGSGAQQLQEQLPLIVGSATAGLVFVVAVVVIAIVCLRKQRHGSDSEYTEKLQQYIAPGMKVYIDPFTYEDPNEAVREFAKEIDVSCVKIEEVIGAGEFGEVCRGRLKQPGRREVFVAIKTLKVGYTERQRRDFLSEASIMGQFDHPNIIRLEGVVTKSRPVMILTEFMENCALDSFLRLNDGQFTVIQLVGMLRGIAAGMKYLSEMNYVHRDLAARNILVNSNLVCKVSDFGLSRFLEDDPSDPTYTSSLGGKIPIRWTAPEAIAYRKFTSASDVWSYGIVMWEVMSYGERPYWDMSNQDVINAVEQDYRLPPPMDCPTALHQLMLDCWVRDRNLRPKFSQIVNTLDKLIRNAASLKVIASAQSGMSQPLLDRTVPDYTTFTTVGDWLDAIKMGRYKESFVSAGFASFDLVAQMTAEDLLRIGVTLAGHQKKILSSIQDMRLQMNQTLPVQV", "settings": "at 1 µM"}, "[5]": {"target": "T3, Ephrin type-B receptor 3 (Homo sapiens)", "settings": "at 10 µM"}, "[6]": {"target": "T4, Ephrin type-B receptor 4 (Homo sapiens) (UniProt P54760)", "T4 sequence (whole entry)": "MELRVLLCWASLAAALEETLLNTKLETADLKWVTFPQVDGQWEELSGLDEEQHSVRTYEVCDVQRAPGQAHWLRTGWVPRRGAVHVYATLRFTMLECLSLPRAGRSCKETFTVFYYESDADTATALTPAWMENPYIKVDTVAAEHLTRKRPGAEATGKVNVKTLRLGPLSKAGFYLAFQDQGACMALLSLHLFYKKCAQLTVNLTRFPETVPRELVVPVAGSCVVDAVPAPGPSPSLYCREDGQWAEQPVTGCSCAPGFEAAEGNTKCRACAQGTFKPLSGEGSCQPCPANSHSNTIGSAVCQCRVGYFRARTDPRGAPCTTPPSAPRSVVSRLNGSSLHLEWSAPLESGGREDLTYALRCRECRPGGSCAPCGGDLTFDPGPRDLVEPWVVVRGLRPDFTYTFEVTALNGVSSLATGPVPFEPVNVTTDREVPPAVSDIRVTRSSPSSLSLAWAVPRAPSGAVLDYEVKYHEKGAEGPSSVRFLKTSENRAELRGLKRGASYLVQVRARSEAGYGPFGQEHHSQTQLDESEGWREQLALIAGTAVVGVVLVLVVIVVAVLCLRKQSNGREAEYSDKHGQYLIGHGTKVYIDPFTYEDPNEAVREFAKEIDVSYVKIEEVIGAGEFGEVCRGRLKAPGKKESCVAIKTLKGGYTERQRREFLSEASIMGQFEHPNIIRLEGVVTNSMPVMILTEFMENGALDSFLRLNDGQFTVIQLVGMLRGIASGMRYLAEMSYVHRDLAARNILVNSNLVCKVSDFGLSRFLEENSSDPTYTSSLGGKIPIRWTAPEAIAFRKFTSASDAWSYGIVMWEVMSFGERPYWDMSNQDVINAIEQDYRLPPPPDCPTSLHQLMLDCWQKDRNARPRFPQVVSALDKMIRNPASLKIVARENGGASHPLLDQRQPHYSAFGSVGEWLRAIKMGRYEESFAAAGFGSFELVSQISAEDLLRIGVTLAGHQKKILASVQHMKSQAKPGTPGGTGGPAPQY", "settings": "at 1 µM"}, "[7]": {"target": "T4, Ephrin type-B receptor 4 (Homo sapiens)", "settings": "at 10 µM"}, "[8]": {"target": "Receptor tyrosine-protein kinase erbB-4 (Homo sapiens) (UniProt Q15303)", "sequence (Q15303 whole entry)": "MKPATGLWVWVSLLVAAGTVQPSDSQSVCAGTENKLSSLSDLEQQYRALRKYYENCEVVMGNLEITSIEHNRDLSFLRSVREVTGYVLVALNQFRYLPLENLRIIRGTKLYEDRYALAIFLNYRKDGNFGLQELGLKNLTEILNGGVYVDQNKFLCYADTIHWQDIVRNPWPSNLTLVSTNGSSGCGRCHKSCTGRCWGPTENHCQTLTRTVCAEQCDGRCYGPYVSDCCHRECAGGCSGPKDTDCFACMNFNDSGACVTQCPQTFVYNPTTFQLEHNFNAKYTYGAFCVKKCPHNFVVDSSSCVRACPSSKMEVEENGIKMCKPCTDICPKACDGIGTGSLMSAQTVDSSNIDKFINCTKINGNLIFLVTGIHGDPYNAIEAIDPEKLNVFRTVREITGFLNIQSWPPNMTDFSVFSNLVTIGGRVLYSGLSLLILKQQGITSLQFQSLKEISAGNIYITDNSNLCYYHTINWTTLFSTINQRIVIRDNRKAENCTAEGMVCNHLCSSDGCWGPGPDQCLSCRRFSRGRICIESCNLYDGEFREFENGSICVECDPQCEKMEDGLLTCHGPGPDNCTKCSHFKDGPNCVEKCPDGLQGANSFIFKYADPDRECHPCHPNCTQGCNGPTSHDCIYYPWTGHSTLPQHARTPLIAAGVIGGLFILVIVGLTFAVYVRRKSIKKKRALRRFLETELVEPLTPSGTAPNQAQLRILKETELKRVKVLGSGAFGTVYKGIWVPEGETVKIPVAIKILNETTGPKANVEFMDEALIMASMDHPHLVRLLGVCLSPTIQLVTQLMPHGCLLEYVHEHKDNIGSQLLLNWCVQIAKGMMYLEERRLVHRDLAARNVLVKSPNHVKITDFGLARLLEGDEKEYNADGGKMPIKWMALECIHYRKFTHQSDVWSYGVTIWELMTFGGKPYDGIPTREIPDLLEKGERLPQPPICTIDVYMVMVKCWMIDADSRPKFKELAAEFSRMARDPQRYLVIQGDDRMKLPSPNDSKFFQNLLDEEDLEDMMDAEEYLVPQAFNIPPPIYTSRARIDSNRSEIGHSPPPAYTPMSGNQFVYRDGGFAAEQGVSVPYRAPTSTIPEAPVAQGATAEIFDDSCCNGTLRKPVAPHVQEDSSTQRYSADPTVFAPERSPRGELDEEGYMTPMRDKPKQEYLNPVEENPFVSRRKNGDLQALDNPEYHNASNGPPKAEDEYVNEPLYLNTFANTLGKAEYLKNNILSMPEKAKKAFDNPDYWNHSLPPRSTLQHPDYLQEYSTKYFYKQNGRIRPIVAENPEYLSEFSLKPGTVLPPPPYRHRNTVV", "settings": "at 1 µM"}, "[9]": {"target": "Receptor tyrosine-protein kinase erbB-4 (Homo sapiens) (UniProt Q15303)", "settings": "at 10 µM"}, "[10]": {"target": "Focal adhesion kinase 1 (Homo sapiens) (UniProt Q05397)", "sequence (Q05397 2-1052 limits assumed)": "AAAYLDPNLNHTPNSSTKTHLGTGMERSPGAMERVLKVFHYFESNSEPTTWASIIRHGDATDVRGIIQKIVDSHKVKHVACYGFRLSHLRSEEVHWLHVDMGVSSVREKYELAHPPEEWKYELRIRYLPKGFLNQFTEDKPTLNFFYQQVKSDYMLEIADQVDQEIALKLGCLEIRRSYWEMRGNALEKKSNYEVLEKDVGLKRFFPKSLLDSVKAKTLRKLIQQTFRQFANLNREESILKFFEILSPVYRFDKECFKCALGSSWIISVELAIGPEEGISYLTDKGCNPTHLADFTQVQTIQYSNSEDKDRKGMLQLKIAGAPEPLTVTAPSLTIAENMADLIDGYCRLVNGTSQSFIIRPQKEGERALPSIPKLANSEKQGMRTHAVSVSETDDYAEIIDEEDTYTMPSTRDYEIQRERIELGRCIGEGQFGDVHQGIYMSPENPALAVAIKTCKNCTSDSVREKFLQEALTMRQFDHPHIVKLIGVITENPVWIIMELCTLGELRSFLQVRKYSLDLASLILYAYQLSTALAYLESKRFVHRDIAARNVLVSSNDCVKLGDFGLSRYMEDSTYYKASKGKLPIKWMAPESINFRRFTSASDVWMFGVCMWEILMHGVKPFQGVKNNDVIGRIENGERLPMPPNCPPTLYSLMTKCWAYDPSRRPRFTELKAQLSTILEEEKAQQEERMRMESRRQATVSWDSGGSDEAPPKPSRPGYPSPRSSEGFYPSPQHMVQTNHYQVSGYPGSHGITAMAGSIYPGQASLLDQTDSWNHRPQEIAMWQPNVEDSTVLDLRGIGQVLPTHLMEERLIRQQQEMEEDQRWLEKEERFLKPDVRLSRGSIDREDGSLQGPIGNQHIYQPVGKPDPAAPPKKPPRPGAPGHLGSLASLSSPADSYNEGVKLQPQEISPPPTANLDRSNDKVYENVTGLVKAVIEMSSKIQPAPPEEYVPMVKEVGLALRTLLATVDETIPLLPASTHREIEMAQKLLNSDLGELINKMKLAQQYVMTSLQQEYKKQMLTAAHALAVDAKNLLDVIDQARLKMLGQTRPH", "settings": "at 1 µM"}}}
{"smiles": "O=Nc1c(-c2c(O)[nH]c3ccccc23)[nH]c2ccccc12", "values": [{"measurement": "residual activity", "setting": "[1]", "value": 13, "unit": "%"}, {"measurement": "residual activity", "setting": "[2]", "value": 91, "unit": "%"}, {"measurement": "residual activity", "setting": "[3]", "value": 13, "unit": "%"}, {"measurement": "residual activity", "setting": "[4]", "value": "105% (inactive)"}, {"measurement": "residual activity", "setting": "[5]", "value": 103, "unit": "%"}, {"measurement": "residual activity", "setting": "[6]", "value": 67, "unit": "%"}, {"measurement": "residual activity", "setting": "[7]", "value": 13, "unit": "%"}, {"measurement": "residual activity", "setting": "[8]", "value": 107, "unit": "%"}, {"measurement": "residual activity", "setting": "[9]", "value": 99, "unit": "%"}, {"measurement": "residual activity", "setting": "[10]", "value": 39, "unit": "%"}]}
